# Measurements: the supplement of paper PMC12282887
# ± gives the standard deviation of the averaged measurements.
# Key:
# Assay in all cases: promoter activity interaction Z-score (Lux/OD deviation from empty-vector control); higher = stronger promoter induction by the compound
# [1] = test system: E. coli BW25113 acrABp lux reporter
# Procedure, shortened: (§1)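 E. coli BW25113 (wild type or marA, soxS or rob deletion) carrying low-copy luxCDABE promoter reporters grew in 40 µl LB Lennox in 384-well plates at 37°C. Each compound was tested at four 1:2 dilutions in biological duplicates. OD600 and luminescence were read every 30 min for 12 h. Areas were taken over 0–8 h (wild type) or 1–9 h (mutants), and wells below 10% of median growth area were removed. The score is the Z-transformed residual of growth-normalised luminescence fitted against the empty-vector control.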
# [2] = test system: E. coli BW25113 micFp lux reporter
# Procedure, shortened: as §1
# [3] = test system: E. coli BW25113 ompFp lux reporter
# Procedure, shortened: as §1
# [4] = 0.62 µg/ml, genetic background: wild type
# [5] = 0.62 µg/ml, genetic background: ΔmarA
# [6] = 0.62 µg/ml, genetic background: Δrob
# [7] = 0.62 µg/ml, genetic background: ΔsoxS
# [8] = 1.2 µg/ml, genetic background: wild type
# [9] = 1.2 µg/ml, genetic background: ΔmarA
# [10] = 1.2 µg/ml, genetic background: Δrob
# [11] = 1.2 µg/ml, genetic background: ΔsoxS
# [12] = 2.5 µg/ml, genetic background: wild type
# [13] = 2.5 µg/ml, genetic background: ΔmarA
# [14] = 2.5 µg/ml, genetic background: Δrob
# [15] = 2.5 µg/ml, genetic background: ΔsoxS
# [16] = 5 µg/ml, genetic background: wild type
# [17] = 5 µg/ml, genetic background: ΔmarA
# [18] = 5 µg/ml, genetic background: Δrob
# [19] = 5 µg/ml, genetic background: ΔsoxS
smiles,measurement,setting,value
CN[C@@H]1[C@H](O)[C@H](NC)[C@H]2O[C@@]3(O)C(=O)C[C@@H](C)O[C@H]3O[C@@H]2[C@H]1O [Spectinomycin],promoter activity interaction Z-score,[1]; [4],-0.0967 ± 0.053
same,promoter activity interaction Z-score,[1]; [5],0.63 ± 1.1
same,promoter activity interaction Z-score,[1]; [6],-0.155 ± 0.22
same,promoter activity interaction Z-score,[1]; [7],-0.229 ± 0.36
same,promoter activity interaction Z-score,[1]; [8],0.0581 ± 0.015
same,promoter activity interaction Z-score,[1]; [9],1.75 ± 0.53
same,promoter activity interaction Z-score,[1]; [10],-0.245 ± 0.14
same,promoter activity interaction Z-score,[1]; [11],0.468 ± 0.31
same,promoter activity interaction Z-score,[1]; [12],-0.0145 ± 0.16
same,promoter activity interaction Z-score,[1]; [13],0.746 ± 1
same,promoter activity interaction Z-score,[1]; [14],-0.204 ± 0.38
same,promoter activity interaction Z-score,[1]; [15],-0.222 ± 0.034
same,promoter activity interaction Z-score,[1]; [16],0.0345 ± 0.34
same,promoter activity interaction Z-score,[1]; [17],1.39 ± 0.42
same,promoter activity interaction Z-score,[1]; [18],0.0966 ± 0.39
same,promoter activity interaction Z-score,[1]; [19],0.99 ± 0.69
same,promoter activity interaction Z-score,[2]; [4],0.0396 ± 0.21
same,promoter activity interaction Z-score,[2]; [5],0.0233 ± 0.13
same,promoter activity interaction Z-score,[2]; [6],0.0237 ± 0.29
same,promoter activity interaction Z-score,[2]; [7],-0.0535 ± 0.0022
same,promoter activity interaction Z-score,[2]; [8],0.102 ± 0.093
same,promoter activity interaction Z-score,[2]; [9],-0.0481 ± 0.051
same,promoter activity interaction Z-score,[2]; [10],-0.00303 ± 0.08
same,promoter activity interaction Z-score,[2]; [11],0.208 ± 0.053
same,promoter activity interaction Z-score,[2]; [12],0.0906 ± 0.13
same,promoter activity interaction Z-score,[2]; [13],0.0124 ± 0.13
same,promoter activity interaction Z-score,[2]; [14],-0.193 ± 0.016
same,promoter activity interaction Z-score,[2]; [15],0.131 ± 0.081
same,promoter activity interaction Z-score,[2]; [16],0.33 ± 0.19
same,promoter activity interaction Z-score,[2]; [17],-0.0142 ± 0.091
same,promoter activity interaction Z-score,[2]; [18],-0.115 ± 0.2
same,promoter activity interaction Z-score,[2]; [19],0.467 ± 0.33
same,promoter activity interaction Z-score,[3]; [4],0.543 ± 0.52
same,promoter activity interaction Z-score,[3]; [5],0.58 ± 0.32
same,promoter activity interaction Z-score,[3]; [6],0.8 ± 0.87
same,promoter activity interaction Z-score,[3]; [7],0.0444 ± 0.43
same,promoter activity interaction Z-score,[3]; [8],0.46 ± 0.84
same,promoter activity interaction Z-score,[3]; [9],0.92 ± 1.9
same,promoter activity interaction Z-score,[3]; [10],1.39 ± 1.6
same,promoter activity interaction Z-score,[3]; [11],0.446 ± 0.44
same,promoter activity interaction Z-score,[3]; [12],0.634 ± 0.23
same,promoter activity interaction Z-score,[3]; [13],0.0667 ± 0.36
same,promoter activity interaction Z-score,[3]; [14],0.00624 ± 0.23
same,promoter activity interaction Z-score,[3]; [15],0.0301 ± 0.019
same,promoter activity interaction Z-score,[3]; [16],1.76 ± 0.4
same,promoter activity interaction Z-score,[3]; [17],3.2 ± 2
same,promoter activity interaction Z-score,[3]; [18],1.79 ± 0.59
same,promoter activity interaction Z-score,[3]; [19],1.52 ± 0.2
